# Laboratory results reported in PMC5540273 (PLoS ONE, 2017).
# Tests used:
# Conditions in all cases: concentration: 1 μM, replicates: in singlicate; n = 1
# CAMK1 = system: CAMK1
# CAMK2A = system: CAMK2A
# CAMK2B = system: CAMK2B
# CAMK2D = system: CAMK2D
# CAMK2G = system: CAMK2G
# CAMK4 = system: CAMK4
# CAMKK1 = system: CAMKK1
# CAMKK2 = system: CAMKK2
# CASK = system: CASK
# CDC2L1 = system: T1, CDC2L1
# T1 construct: gene CDK11B
# CDC2L2 = system: CDC2L2
# CDC2L5 = system: T2, CDC2L5
# T2 construct: gene CDK13
# CDK11 = system: T3, CDK11
# T3 construct: gene CDK19
# CDK2 = system: CDK2
# CDK3 = system: CDK3
# CDK4-cyclinD1 = system: CDK4-cyclinD1
# CDK4-cyclinD3 = system: CDK4-cyclinD3
# CDK4 = system: CDK4
# CDK5 = system: CDK5
# CDK7 = system: CDK7
# 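Note: KINOMEscan kinase panel screen.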
SMILES,%Inh (CAMK1) [%],%Inh (CAMK2A) [%],%Inh (CAMK2B) [%],%Inh (CAMK2D) [%],%Inh (CAMK2G) [%],%Inh (CAMK4) [%],%Inh (CAMKK1) [%],%Inh (CAMKK2) [%],%Inh (CASK) [%],%Inh (CDC2L1) [%],%Inh (CDC2L2) [%],%Inh (CDC2L5) [%],%Inh (CDK11) [%],%Inh (CDK2) [%],%Inh (CDK3) [%],%Inh (CDK4-cyclinD1) [%],%Inh (CDK4-cyclinD3) [%],%Inh (CDK4) [%],%Inh (CDK5) [%],%Inh (CDK7) [%]
c1ccc(-c2cnc3nccnn23)cc1 [AH20685],0,0,0,0,0,0,1,0,4,0,18,0,0,0,2,0,0,0,0,0
COC(=O)Nc1nc2ccc(Oc3ccc(NC(=O)Nc4cc(C(F)(F)F)ccc4F)cc3)cc2n1C.Cl [GW692089],0,0,0,0,3,0,4,0,1,0,10,0,43,0,0,46,0,26,0,69
Cc1ccc(C(=O)Nc2ccc(Nc3ccnc4cc(-c5nccs5)ccc34)cc2O)cc1.Cl [GW494702],13,0,0,0,14,0,3,6,4,0,0,0,0,94.4,8,39,0,43,0,9
COc1cccc(NC(=O)NC2CCN(c3ccnc(Nc4cc(OC)c(OC)c(OC)c4)n3)C2)c1 (stereo not drawn) [GSK1379763],26,0,0,13,38,0,40,36,15,1,10,0,5,0,21,0,0,0,0,0
O=C(O)C(F)(F)F.O=C(O)C(F)(F)F.O=c1[nH]ccc2nc(N[C@@H]3CCCNC3)nc(Nc3ccc(S(=O)(=O)N4CCOCC4)cc3)c12 [GSK2177277],88,100,99.9,54,54,95.6,94.2,57,2,0,17,0,0,88,88,98.1,99.8,62,90.8,99.6
COc1cccc(-c2ccc3c(NC(=O)C4CC4)n[nH]c3n2)c1 [SB-710903],0,100,100,8,9,0,6,7,23,0,1,0,0,33,41,61,15,52,0,0
COc1cc(Nc2nccc(N3CCC(NC(=O)Nc4cccc(C(C)=O)c4)C3)n2)cc(OC)c1OC (stereo not drawn) [GSK1379753],42,0,0,0,0,0,0,4,0,0,14,0,16,0,11,0,0,0,0,0
c1ccc(-c2n[nH]cc2Nc2ccnc3ccccc23)nc1 [GW694077],20,21,17,19,23,0,13,28,33,0,6,0,6,0,7,58,46,37,0,47
C[C@@H]1CC[C@@H](C(=O)Nc2ccccc2)CN1c1cc(-c2ccc3c(N)n[nH]c3c2)nc(N)n1 [GSK2286062],28,0,0,17,18,0,0,7,5,7,20,0,0,20,0,0,0,16,0,0
O=C(Nc1cccc(-c2nn3ncccc3c2-c2ccnc(Nc3ccccc3)n2)c1)c1c(F)cccc1F [GSK198271],39,0,0,13,8,0,0,8,3,0,18,0,0,0,8,0,0,0,0,0
Nc1ncnc2c1nc(-c1ccccc1)n2-c1ccccc1 [SKF-97293],13,3,1,18,4,0,0,6,17,0,5,48,7,12,13,21,0,21,3,41
COc1cc(Nc2nccc(-c3c(-c4cccc(NC(=O)c5c(F)cccc5F)c4)nn4ccccc34)n2)cc(OC)c1OC [GSK323521],31,3,0,35,40,30,40,38,5,0,14,0,96.9,20,21,0,0,7,28,0
Cn1cc(-c2[nH]c3cc(NC(=O)[C@H](N)C4CCCCC4)cc4c3c2C=NNC4=O)cn1,49,68,15,76,73,0,60,56,6,2,6,0,15,8,0,0,0,0,11,41
Cn1cc(-c2ccc3c(c2)CCN3C(=O)Cc2cccc(Cl)c2)c2c(N)ncnc21 [GSK2606590],26,0,0,18,25,0,19,12,7,0,18,0,99.5,0,7,0,0,34,0,0
CC(C)c1nc(-c2cccc(NS(=O)(=O)c3c(F)cccc3F)c2F)c(-c2ccnc(Nc3ccc(N4CCOCC4)nc3)n2)s1 [GSK2008607],81,0,0,3,29,65,55,15,0,12,47,84,6,99.4,99.5,65,93.6,96.3,99.1,93.1
